Values joined by “and” are separate entries in the source; they are usually repeats but may differ in a detail not shown here. Equal values may be shown once. Records with an inconclusive call do not appear. Some compounds were tested as several samples or in several runs, with calls that do not always agree. Active and inactive are the calls of the source. The calls were made as follows, unless noted: active = hit-call score of the fitted dose curve at least 0.9, where 1 is the maximum; inactive = score below 0.9.
Tests used:
[1] = target: human RAR-related Orphan Receptor gamma (RORg), RORC (gene 6097) (UniProt P51449); assay: ATG_RORg_TRANS: Attagene TRANS-FACTORIAL HepG2 Assay for human RAR-related Orphan Receptor gamma (RORg) (AID 2283011; active = hit-call score of the fitted dose curve at least 0.9, where 1 is the maximum)
In short: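 Readout: reporter transcript induction (RT-PCR, fluorescent primer extension, capillary electrophoresis) after 24 h compound exposure of transiently transfected HepG2 cells carrying a RORg-Gal4 chimera and GAL4-UAS reporters; DMSO served as baseline, with increasing signal fitted.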

[2] = target: Retinoic acid receptor RXR-alpha (Homo sapiens) (UniProt P19793); assay: ATG_RXRa_TRANS: Attagene TRANS-FACTORIAL HepG2 Assay for human Retinoid X Receptor alpha (RXRa) (AID 2283012; active = hit-call score of the fitted dose curve at least 0.9, where 1 is the maximum)
In short: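 Chimeric NR-GAL4 trans-activation in HepG2, 24 h treatment; reporter transcripts quantified by fluorescence on capillary electrophoresis, analysed for upward change from DMSO.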

[3] = target: human Retinoid X Receptor beta (RXRb), RXRB (gene 6257) (UniProt P28702); assay: ATG_RXRb_TRANS: Attagene TRANS-FACTORIAL HepG2 Assay for human Retinoid X Receptor beta (RXRb) (AID 2283013; active = hit-call score of the fitted dose curve at least 0.9, where 1 is the maximum)
In short: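 After a 24 h incubation with test chemical, transfected HepG2 cells carrying NR-Gal4 fusions and GAL4-UAS reporter transcription units yield RNA whose reporter cDNA is FAM-labelled, HpaI-cut and sized by capillary electrophoresis; increases over DMSO are scored.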

[4] = target: human Thyroid Receptor alpha (THRa1), THRA (gene 7067) (UniProt P10827); assay: ATG_THRa1_TRANS: Attagene TRANS-FACTORIAL HepG2 Assay for human Thyroid Receptor alpha (THRa1) (AID 2283014; active = hit-call score of the fitted dose curve at least 0.9, where 1 is the maximum)
In short: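 HepG2 cells transiently transfected with multiplexed GAL4-UAS reporter units for exogenous chimeric THRa1-Gal4; reporter mRNA measured 24 h after dosing by RT-PCR, 6-FAM labelling, HpaI digestion and capillary electrophoresis. Gain-of-signal fitted versus DMSO baseline.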

[5] = read-out: Interleukin-1 alpha (IL1a), IL1A (gene 3552); assay: BSK_BE3C_IL1a: BioMAP Diversity Plus: BE3C Assay for Interleukin-1 alpha (IL1a) Biomarker Activity (AID 2283016); settings: primary human bronchial epithelial cells; actives raise or lower the signal
In short: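 Measured in human lung primary bronchial epithelial cells: IL-1a by ELISA at 24 h after dosing, with bidirectional fitting against DMSO.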

[6] = read-out: Monocyte Chemoattractant Protein-1 (MCP1), CCL2 (gene 6347); assay: BSK_4H_MCP1: BioMAP Diversity Plus: 4H Assay for Monocyte Chemoattractant Protein-1 (MCP1) Biomarker Activity (AID 2283018); settings: primary human endothelial cells (HUVEC); actives raise or lower the signal
In short: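 Primary human umbilical vein endothelium is exposed to chemical for 24 h before MCP-1 is assayed by ELISA. Concentration-response fitted bidirectionally relative to DMSO.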

[7] = read-out: Human Leukocyte Antigen - DR isotype (HLADR), HLA-DRA (gene 3122); assay: BSK_3C_HLADR: BioMAP Diversity Plus: 3C Assay for Human Leukocyte Antigen - DR isotype (HLADR) Biomarker Activity (AID 2283019); settings: primary human endothelial cells (HUVEC); actives raise or lower the signal
In short: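 Primary human umbilical vein endothelial cells (3C system) were dosed with compound and cell-surface HLA-DR was quantified by ELISA at 24 h. Activity was fitted bidirectionally against DMSO as negative control and baseline.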

[8] = read-out: Interleukin-8 (IL8), CXCL8 (gene 3576); assay: BSK_3C_IL8: BioMAP Diversity Plus: 3C Assay for Interleukin-8 (IL8) Biomarker Activity (AID 2283020); settings: primary human endothelial cells (HUVEC); actives raise or lower the signal
In short: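 Using DMSO-treated wells as the baseline, bidirectional curve fitting was applied to ELISA-measured IL-8 from human umbilical vein endothelial cultures sampled 24 h after compound addition.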

[9] = read-out: Monokine induced gamma interferon (MIG), CXCL9 (gene 4283); assay: BSK_3C_MIG: BioMAP Diversity Plus: 3C Assay for Monokine induced gamma interferon (MIG) Biomarker Activity (AID 2283021); settings: primary human endothelial cells (HUVEC); actives raise or lower the signal;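 as to AC50: MIG protein level measured by immunoassay in the treated endothelial cultures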
In short: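 ELISA-measured MIG in dosed HUVEC 3C cultures at 24 h, analysed by bidirectional fitting with DMSO defining baseline activity.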

[10] = target: human Vitamin D Receptor (VDR), VDR (gene 7421) (UniProt P11473); assay: ATG_VDR_TRANS: Attagene TRANS-FACTORIAL HepG2 Assay for human Vitamin D Receptor (VDR) (AID 2283022; active = hit-call score of the fitted dose curve at least 0.9, where 1 is the maximum)
In short: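 HepG2 cells were transiently transfected with multiple GAL4-UAS reporter units, so signal reflects exogenous chimeric receptor-Gal4 activity. After 24 h compound exposure, reporter mRNA was measured by RT-PCR, fluorescent labelling and capillary electrophoresis, fitted for gain of signal versus DMSO.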

[11] = BSK_3C_SRB: Viability Assessment in the BioMAP Diversity Plus: 3C Assay (AID 2283023); settings: primary human endothelial cells (HUVEC);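 also: fitted both ways against DMSO so a hit may be signal rise or drop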
In short: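 Primary human umbilical vein endothelial cells in the 3C system were read 24 h after compound dosing. Total protein was stained with 0.1% sulforhodamine B after 10% TCA fixation and read at 560 nm, with bidirectional fitting against DMSO as baseline.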

[12] = read-out: Matrix Metallopeptidase 1 (MMP1), MMP1 (gene 4312); assay: BSK_BE3C_MMP1: BioMAP Diversity Plus: BE3C Assay for Matrix Metallopeptidase 1 (MMP1) Biomarker Activity (AID 2283024); settings: primary human bronchial epithelial cells; actives raise or lower the signal
In short: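 In this multiplexed primary-cell system, human bronchial epithelium received chemicals for 24 h before an ELISA for MMP1. Values reflect bidirectional fits normalised to the DMSO baseline.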

[13] = read-out: Pselectin, SELP (gene 6403); assay: BSK_4H_Pselectin: BioMAP Diversity Plus: 4H Assay for Pselectin Biomarker Activity (AID 2283026); settings: primary human endothelial cells (HUVEC); actives raise or lower the signal
In short: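 Bidirectional fits against DMSO gave the endpoint. Cells: primary human umbilical vein endothelium, chemical-treated for 24 h before ELISA detection of P-selectin.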

[14] = BSK_4H_SRB: Viability Assessment in the BioMAP Diversity Plus: 4H Assay (AID 2283027); settings: primary human endothelial cells (HUVEC);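 also: cells exposed to compound for 24 h before staining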;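 as to AC50: curves fitted both ways versus DMSO so AC50 may be loss or gain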
In short: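 Cytotoxicity readout: sulforhodamine B (0.1%) staining of total protein after 10% TCA fixation, measured at 560 nm in human umbilical vein endothelium at 24 h. DMSO set the baseline; fitting was bidirectional.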

[15] = BSK_BE3C_SRB: Viability Assessment in the BioMAP Diversity Plus: BE3C Assay (AID 2283028); settings: primary human bronchial epithelial cells;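 also: fitted both ways so AC50 may mark signal gain or loss versus DMSO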
In short: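 Human primary bronchial epithelial cells were exposed to test chemicals for 24 h. Total protein in parallel cultures was then measured by staining with 0.1% sulforhodamine B after 10% TCA fixation, with absorbance read at 560 nm. Activity was fitted bidirectionally against DMSO.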

[16] = read-out: Thrombomodulin, THBD (gene 7056); assay: BSK_3C_Thrombomodulin: BioMAP Diversity Plus: 3C Assay for Thrombomodulin Biomarker Activity (AID 2283029); settings: primary human endothelial cells (HUVEC); actives raise or lower the signal
In short: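 In a multiplexed primary-cell system, human umbilical vein endothelium received chemical and was assayed 24 h later for thrombomodulin by ELISA. Parallel cultures were SRB-stained (0.1% SRB after 10% TCA fixation, read at 560 nm) to flag cytotoxicity.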

[17] = target: human RAR-related Orphan Receptor beta (RORb), RORB (gene 6096) (UniProt Q92753); assay: ATG_RORb_TRANS: Attagene TRANS-FACTORIAL HepG2 Assay for human RAR-related Orphan Receptor beta (RORb) (AID 2283010; active = hit-call score of the fitted dose curve at least 0.9, where 1 is the maximum)
In short: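 Multiplexed transcription-factor reporter assay: HepG2 cells transiently carrying NR-Gal4/GAL4-UAS constructs, 24 h treatment, mRNA quantified by RT-PCR plus capillary electrophoresis fluorescence; activity scored as induction over DMSO.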

[18] = read-out: E-selectin (Homo sapiens) (UniProt P16581); assay: BSK_3C_Eselectin: BioMAP Diversity Plus: 3C Assay for Eselectin Biomarker Activity (AID 2283015); settings: primary human endothelial cells (HUVEC); actives raise or lower the signal
In short: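 Primary human umbilical vein endothelial cells (3C system) were dosed with chemical and cell-surface E-selectin measured by ELISA 24 h later. Bidirectional curve fitting used DMSO as negative control and baseline.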

[19] = read-out: Monocyte Chemoattractant Protein-1 (MCP1), CCL2 (gene 6347); assay: BSK_3C_MCP1: BioMAP Diversity Plus: 3C Assay for Monocyte Chemoattractant Protein-1 (MCP1) Biomarker Activity (AID 2283017); settings: primary human endothelial cells (HUVEC); actives raise or lower the signal
In short: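 Primary human umbilical vein endothelial cells (3C system) were exposed to test chemical for 24 h, after which MCP-1 was quantified by ELISA. Activity was fitted bidirectionally against DMSO as negative control and baseline.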

Measured: AC50

Sequence of human RAR-related Orphan Receptor beta (RORb), RORB (gene 6096) (Q92753 whole entry, looked up, the tested form may be a part): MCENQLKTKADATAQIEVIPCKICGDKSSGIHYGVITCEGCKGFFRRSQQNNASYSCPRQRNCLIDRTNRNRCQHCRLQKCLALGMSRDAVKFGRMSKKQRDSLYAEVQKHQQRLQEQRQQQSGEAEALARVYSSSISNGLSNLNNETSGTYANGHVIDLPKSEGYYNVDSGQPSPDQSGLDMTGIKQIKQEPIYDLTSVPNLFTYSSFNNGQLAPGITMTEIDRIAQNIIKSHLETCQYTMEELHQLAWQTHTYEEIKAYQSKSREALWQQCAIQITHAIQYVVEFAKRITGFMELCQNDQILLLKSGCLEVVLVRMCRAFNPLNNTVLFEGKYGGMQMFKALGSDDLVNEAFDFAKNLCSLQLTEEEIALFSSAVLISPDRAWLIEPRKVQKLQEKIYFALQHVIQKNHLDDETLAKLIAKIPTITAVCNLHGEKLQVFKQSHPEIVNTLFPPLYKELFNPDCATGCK
Sequence of human Thyroid Receptor alpha (THRa1), THRA (gene 7067) (P10827 whole entry, looked up, the tested form may be a part): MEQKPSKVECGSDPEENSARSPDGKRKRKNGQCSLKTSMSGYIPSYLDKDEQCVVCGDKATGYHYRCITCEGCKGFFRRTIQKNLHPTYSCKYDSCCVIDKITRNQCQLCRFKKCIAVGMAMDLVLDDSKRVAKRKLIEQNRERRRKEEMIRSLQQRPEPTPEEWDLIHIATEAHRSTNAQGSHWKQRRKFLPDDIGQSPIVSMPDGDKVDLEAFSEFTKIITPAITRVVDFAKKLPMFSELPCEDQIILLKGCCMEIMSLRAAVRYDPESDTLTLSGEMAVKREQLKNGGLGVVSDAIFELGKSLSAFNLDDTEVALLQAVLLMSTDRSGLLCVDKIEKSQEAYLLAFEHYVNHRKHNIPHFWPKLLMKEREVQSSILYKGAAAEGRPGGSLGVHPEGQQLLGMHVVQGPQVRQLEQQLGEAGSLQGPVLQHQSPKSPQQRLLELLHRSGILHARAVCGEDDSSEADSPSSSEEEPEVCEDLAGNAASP
Sequence of Retinoic acid receptor RXR-alpha (Homo sapiens) (P19793 whole entry, looked up, the tested form may be a part): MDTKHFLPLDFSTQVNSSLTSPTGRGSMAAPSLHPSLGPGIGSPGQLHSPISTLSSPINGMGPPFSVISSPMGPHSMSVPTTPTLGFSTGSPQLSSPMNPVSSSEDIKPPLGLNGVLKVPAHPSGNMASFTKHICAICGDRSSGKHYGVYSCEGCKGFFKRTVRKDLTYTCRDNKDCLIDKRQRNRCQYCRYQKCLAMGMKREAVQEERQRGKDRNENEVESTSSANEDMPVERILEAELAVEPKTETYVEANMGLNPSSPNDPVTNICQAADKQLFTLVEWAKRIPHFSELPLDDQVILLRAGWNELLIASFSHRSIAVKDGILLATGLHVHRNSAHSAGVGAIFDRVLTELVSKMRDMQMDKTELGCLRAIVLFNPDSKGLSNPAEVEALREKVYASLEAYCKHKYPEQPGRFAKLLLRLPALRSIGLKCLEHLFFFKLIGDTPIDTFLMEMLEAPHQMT
Sequence of human Retinoid X Receptor beta (RXRb), RXRB (gene 6257) (P28702 whole entry, looked up, the tested form may be a part): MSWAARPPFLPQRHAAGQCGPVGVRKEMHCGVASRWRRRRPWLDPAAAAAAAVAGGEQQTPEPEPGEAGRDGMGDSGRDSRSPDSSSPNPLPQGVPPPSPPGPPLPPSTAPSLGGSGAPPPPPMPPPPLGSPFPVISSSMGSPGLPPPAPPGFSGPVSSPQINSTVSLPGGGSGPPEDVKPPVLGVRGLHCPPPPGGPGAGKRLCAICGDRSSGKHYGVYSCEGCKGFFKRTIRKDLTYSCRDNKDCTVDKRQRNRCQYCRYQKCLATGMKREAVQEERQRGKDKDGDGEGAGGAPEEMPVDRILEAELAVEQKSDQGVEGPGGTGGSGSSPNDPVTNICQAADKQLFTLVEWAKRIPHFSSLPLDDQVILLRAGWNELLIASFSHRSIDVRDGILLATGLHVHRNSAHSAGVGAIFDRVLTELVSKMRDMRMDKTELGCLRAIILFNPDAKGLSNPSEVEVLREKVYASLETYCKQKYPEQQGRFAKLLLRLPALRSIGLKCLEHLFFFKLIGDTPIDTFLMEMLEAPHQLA
Sequence of E-selectin (Homo sapiens) (P16581 whole entry, looked up): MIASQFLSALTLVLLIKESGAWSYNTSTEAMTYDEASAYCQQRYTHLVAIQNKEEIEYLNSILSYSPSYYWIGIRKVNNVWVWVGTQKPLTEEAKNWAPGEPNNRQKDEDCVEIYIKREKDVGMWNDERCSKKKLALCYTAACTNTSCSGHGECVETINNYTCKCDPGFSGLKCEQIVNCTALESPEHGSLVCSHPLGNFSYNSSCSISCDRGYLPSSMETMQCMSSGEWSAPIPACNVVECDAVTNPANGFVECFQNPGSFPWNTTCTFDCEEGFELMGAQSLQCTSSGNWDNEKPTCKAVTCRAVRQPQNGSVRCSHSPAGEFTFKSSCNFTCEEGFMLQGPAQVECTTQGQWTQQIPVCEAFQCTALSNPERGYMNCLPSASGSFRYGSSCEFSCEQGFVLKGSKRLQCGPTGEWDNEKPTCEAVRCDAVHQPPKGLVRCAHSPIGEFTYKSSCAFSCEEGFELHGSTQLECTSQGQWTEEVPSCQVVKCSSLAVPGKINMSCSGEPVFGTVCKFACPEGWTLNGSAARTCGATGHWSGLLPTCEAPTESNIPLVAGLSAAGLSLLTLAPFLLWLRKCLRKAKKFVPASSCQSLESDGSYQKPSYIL
Sequence of human RAR-related Orphan Receptor gamma (RORg), RORC (gene 6097) (P51449 whole entry, looked up, the tested form may be a part): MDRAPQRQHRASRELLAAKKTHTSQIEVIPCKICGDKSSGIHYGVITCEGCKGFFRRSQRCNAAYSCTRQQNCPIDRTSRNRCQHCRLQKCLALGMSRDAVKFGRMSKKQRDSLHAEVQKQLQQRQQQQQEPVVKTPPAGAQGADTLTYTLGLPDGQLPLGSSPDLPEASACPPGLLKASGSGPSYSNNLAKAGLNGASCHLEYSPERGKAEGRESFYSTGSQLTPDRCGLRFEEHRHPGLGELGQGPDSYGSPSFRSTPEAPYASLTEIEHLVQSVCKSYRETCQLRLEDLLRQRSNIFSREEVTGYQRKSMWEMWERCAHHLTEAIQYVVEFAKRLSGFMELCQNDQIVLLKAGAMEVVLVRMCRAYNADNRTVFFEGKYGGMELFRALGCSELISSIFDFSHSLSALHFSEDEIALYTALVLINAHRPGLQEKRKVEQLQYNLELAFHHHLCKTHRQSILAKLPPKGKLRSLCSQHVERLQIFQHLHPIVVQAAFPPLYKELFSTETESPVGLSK
Sequence of human Vitamin D Receptor (VDR), VDR (gene 7421) (P11473 whole entry, looked up, the tested form may be a part): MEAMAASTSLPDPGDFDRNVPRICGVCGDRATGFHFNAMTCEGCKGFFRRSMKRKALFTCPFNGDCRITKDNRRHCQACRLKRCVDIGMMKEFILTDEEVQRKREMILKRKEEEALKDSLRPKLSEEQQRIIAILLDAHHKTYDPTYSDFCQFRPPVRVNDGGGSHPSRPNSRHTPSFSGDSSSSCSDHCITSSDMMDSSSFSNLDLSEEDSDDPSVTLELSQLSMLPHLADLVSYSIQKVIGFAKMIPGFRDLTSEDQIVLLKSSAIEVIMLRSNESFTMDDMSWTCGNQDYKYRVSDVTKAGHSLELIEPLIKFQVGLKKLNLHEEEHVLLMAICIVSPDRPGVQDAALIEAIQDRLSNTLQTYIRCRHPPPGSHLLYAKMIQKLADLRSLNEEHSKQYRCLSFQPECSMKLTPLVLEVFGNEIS

O=C(O)C(F)(F)C(F)(F)C(F)(F)C(F)(F)C(F)(F)C(F)(F)C(F)(F)C(F)(F)Cl
active: [3] 19.9 µM and 20.5 µM | [5] 25.1 µM and 23.6 µM | [7] 53.3 µM and 49 µM | [8] 45.1 µM | [9] 55.1 µM | [11] 52.5 µM and 45.1 µM | [12] 7.12 µM and 55.3 µM | [14] 49.7 µM and 52.2 µM | [15] 41.3 µM and 29.4 µM | [16] 48.5 µM and 45.4 µM
inactive: [1] | [2] | [4] | [6] | [8] | [9] | [10] | [13]

C1COCCN1
inactive: [1] | [2] | [3] | [4] | [10]

CC(C)c1ccccc1N
inactive: [17] | [3]

C=CC(F)(F)C(F)(F)C(F)(F)C(F)(F)C(F)(F)C(F)(F)C(F)(F)C(F)(F)C=C
inactive: [1] | [2] | [3] | [18] | [5] | [19] | [6] | [7] | [8] | [9] | [11] | [12] | [13] | [14] | [16]

O=C(O)C(F)(F)C(F)(F)C(F)(F)C(F)(F)F
inactive: [17] | [1] | [2] | [3] | [18] | [5] | [19] | [6] | [7] | [8] | [9] | [10] | [11] | [12] | [13] | [14]

O=P(O)(O)OCCC(F)(F)C(F)(F)C(F)(F)C(F)(F)C(F)(F)C(F)(F)F
inactive: [17] | [1] | [2] | [4] | [18] | [5] | [6] | [7] | [8] | [9] | [11] | [12] | [13] | [14]

C=CC(=O)OCC(F)(F)C(F)(F)C(F)(F)C(F)(F)COC(=O)C=C
inactive: [1] | [2] | [4] | [10]
active: [3] 1.1 µM | [18] 35.8 µM and 38.1 µM | [5] 20.2 µM and 25.4 µM | [19] 33.8 µM and 22.1 µM | [6] 49.4 µM and 49 µM | [7] 17.2 µM and 18.1 µM | [8] 23.6 µM and 44.4 µM | [9] 23.5 µM and 26.4 µM | [11] 34.8 µM and 24.8 µM | [12] 20.4 µM and 20.5 µM | [13] 20.6 µM and 28.9 µM | [14] 47.1 µM and 44.8 µM

O=C(O)C=C(C(F)(F)F)C(F)(F)F
active: [18] 15.3 µM and 5.95 µM | [7] 30 µM and 47.7 µM | [13] 22.4 µM and 21.1 µM
inactive: [1] | [2] | [3] | [4] | [5] | [6] | [8] | [9] | [10] | [11] | [12] | [14] | [16]

— PubChem BioAssay (EPA / NIEHS)
